Assay results published in PubChem BioAssay (Tox21).
“And” between values parts separate entries of the source, which are not always exact repeats. Equal entries are not always repeated. Inconclusive results are not listed. The source made the active and inactive calls. Unless noted, the call rests on the fitted dose curve; in most records, active means well fitted curve in the direction sought with a large enough effect in the repeat runs; inconclusive means weak or mixed curves; inactive means no such curve, though single readings can be large; an effect the other way counts as inactive or inconclusive.

Key:
[1] = molecular target: Estrogen receptor (Homo sapiens) (UniProt P03372); assay: qHTS assay to identify small molecule antagonists of the estrogen receptor alpha (ER-alpha) signaling pathway using the BG1 cell line in the presence of 0.1 nM 17-beta-estradiol (AID 1259244); further: nearly all actives have a fitted effect of over 50% in size
Chain of Estrogen receptor (Homo sapiens) (P03372 whole entry, looked up): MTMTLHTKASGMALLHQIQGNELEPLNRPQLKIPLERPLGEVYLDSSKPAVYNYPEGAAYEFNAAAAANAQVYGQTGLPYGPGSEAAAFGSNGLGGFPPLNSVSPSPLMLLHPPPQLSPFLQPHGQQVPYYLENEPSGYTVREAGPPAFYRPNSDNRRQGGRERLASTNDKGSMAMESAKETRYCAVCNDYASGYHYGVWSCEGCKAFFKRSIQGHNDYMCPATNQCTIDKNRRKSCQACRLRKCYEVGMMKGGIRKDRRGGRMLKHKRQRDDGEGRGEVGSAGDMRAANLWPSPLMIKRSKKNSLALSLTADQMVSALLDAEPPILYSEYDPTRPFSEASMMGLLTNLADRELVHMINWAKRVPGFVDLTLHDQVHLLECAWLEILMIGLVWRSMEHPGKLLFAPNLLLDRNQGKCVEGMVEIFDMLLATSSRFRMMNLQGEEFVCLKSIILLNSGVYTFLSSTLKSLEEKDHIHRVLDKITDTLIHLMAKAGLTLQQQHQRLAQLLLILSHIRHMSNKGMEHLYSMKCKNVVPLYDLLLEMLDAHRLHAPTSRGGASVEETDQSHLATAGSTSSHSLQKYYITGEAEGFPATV
Summary of the method: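 Cells: VM7Luc4E2, endogenous ER-alpha, 4x ERE-luc stable. Pre-culture 5 d, phenol red-free, charcoal-stripped FBS. Plated 24 h, compound + E2 0.1 nM final, 22 h 37C/5% CO2. Readout ONE-Glo luminescence.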

[2] = qHTS assay to identify small molecule HDAC inhibitors (AID 1259364); further: top concentration of the series differs between compounds; nearly all actives have a fitted effect of over 45% in size
Summary of the method: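 Luminescence from a cell-permeant luminogenic class I/II HDAC substrate reports endogenous deacetylase activity in intact HCT-116 cells treated with compounds for 2 h.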

[3] = qHTS assay to identify small molecule HDAC inhibitors - cell viability counter screen (AID 1259365); further: series mostly up to about 92 µM; nearly all actives have a fitted effect of over 50% in size
Summary of the method: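 After overnight seeding at 1,500 cells per well, wild-type HCT-116 cultures took up compounds in DMSO for 2hr at 37 C. Viable cell content came from luminescence with CellTiter-Glo.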

[4] = qHTS assay to identify small molecule agonists of the sonic hedgehog signaling (Shh) pathway - cell viability counter screen (AID 1259366); further: nearly all actives have a fitted effect of over 50% in size
Summary of the method: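 Same-well cytotoxicity read. Gli1-Luc reporter 3T3 cells; compounds 24hr, 37C/5% CO2; CellTiter-Fluor fluorescence.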

[5] = qHTS assay to identify small molecule antagonists of the sonic hedgehog signaling (Shh) pathway - cell viability counter screen (AID 1259367); further: nearly all actives have a fitted effect of over 55% in size
Summary of the method: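 After a 4 hr settling period, 3T3 Gli1-Luc cells were treated with DMSO-dissolved chemicals and conditioned medium, kept 24 hr at 37C in 5% CO2, and assayed for viability by CellTiter-Fluor fluorescence following 1 hr reagent incubation.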

[6] = qHTS assay to identify small molecule agonists of the sonic hedgehog signaling (Shh) pathway (AID 1259368; calls by dose curve;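 further: NIH/3T3-derived 3T3Gli1-Luc cells carrying a stable Gli1-driven firefly luciferase reporter; series mostly up to about 92 µM; nearly all actives have a fitted effect of over 15% in size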)
Summary of the method: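 3T3Gli1-Luc (NIH/3T3 clone, stable Gli1-Luc); 4 hr pre-incubation, then cpd in DMSO 24 hr, 37 C/5% CO2; luciferase reagent 30 min RT; luminescence.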

[7] = qHTS assay to identify small molecule antagonists of the sonic hedgehog signaling (Shh) pathway (AID 1259369; calls by dose curve; further: nearly all actives have a fitted effect of over 45% in size)
Summary of the method: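 3T3Gli1-Luc, conditioned-medium-stimulated, 24hr cpd, 37C/5% CO2; Gli1-driven firefly Luc luminescence after 30min RT with luciferase reagent. Cells plated 4hr before cpd.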

[8] = qHTS assay to identify small molecule agonists of the estrogen receptor beta (ER-beta) signaling pathway - cell viability counter screen (AID 1259380); further: nearly all actives have a fitted effect of over 30% in size; further: potency means the concentration at half of the fitted maximal effect
Summary of the method: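 HEK293T ER-beta-UAS-bla; 2% CS-FBS; 6 hr pre-plate, 16 hr cpd at 37C/5% CO2; LiveBLAzer read first, then CellTiter-Glo 30 min RT, luminescence.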

[9] = qHTS assay to identify small molecule antagonists of the estrogen receptor beta (ER-beta) signaling pathway - cell viability counter screen (AID 1259382); further: series mostly up to about 92 µM; nearly all actives have a fitted effect of over 55% in size
Summary of the method: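 Cells: ER-beta-UAS-bla HEK293T, 2,000/well, 2% CS-FBS, 6 hr settle. Cpd + E2 (1nM final), 16 hr, 37C/5% CO2. Bla FRET substrate 2 hr RT, then CellTiter-Glo 30 min RT, luminescence.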

[10] = molecular target: Estrogen receptor (Homo sapiens) (UniProt P03372); assay: qHTS assay to identify small molecule agonists of the estrogen receptor alpha (ER-alpha) signaling pathway in the presence of an antagonist (AID 1259383; calls by dose curve; further: nearly all actives have a fitted effect of over 15% in size; further: potency means the concentration at half of the fitted maximal effect; on activation: top concentration of the series differs between compounds)
Summary of the method: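 VM7Luc4E2, endog. ER-alpha + 4×ERE-luc; charcoal-stripped FBS, phenol red-free, 5 d; 24hr plating; +10.0nM ICI-182,780 (final); cpds 15 conc, 22hr, 37C/5% CO2; ONE-Glo luminescence.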

[11] = qHTS assay to identify small molecule agonists or antagonists of the thyroid stimulating hormone receptor (TSHR) signaling pathway - wild type cell line counter screen (AID 1259384; calls by dose curve)
Summary of the method: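 Wild-type HEK293 cells were plated 18 h at 37 C/5% CO2, pin-dosed with compound plus Ro20-1724 medium, held 30 min at room temperature, then given cAMP-d2 and anti-cAMP-cryptate; fluorescence was read after 1 h. Fifteen concentrations, triplicate.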

[12] = molecular target: Thyrotropin receptor (Homo sapiens) (UniProt P16473); assay: qHTS assay to identify small molecule antagonists of the thyroid stimulating hormone receptor (TSHR) signaling pathway (AID 1259385; calls by dose curve; further: nearly all actives have a fitted effect of over 20% in size)
Chain of Thyrotropin receptor (Homo sapiens) (P16473 whole entry, looked up): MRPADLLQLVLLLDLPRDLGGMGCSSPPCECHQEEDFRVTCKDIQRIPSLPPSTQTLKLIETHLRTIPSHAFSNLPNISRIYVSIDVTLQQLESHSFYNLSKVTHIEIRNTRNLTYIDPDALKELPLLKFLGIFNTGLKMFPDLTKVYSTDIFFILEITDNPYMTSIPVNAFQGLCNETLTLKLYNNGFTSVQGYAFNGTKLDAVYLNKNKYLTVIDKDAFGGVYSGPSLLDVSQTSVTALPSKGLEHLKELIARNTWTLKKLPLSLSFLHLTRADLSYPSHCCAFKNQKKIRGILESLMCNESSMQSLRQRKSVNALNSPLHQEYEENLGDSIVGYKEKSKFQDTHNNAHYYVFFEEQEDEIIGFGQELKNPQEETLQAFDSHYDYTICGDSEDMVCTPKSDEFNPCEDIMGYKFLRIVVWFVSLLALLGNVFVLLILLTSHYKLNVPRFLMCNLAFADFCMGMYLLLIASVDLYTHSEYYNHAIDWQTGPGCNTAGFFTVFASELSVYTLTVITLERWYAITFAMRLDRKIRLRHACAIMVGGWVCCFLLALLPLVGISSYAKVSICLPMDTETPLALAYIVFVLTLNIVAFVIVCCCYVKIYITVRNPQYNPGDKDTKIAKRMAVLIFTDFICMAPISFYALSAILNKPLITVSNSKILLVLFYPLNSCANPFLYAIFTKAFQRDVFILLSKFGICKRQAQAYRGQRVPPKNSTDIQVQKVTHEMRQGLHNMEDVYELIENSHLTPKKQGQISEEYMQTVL
Summary of the method: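 TSHR-HEK293 cells were plated and held 18 h at 37C/5% CO2, then given compound plus Ro20-1724 and stimulated with TSH at 1.5 ng/mL final. After 30 min at room temperature, cAMP was detected with cAMP-d2/anti-cAMP-cryptate (1 h) by fluorescence.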

[13] = molecular target: Progesterone receptor (Homo sapiens) (UniProt P06401); assay: qHTS assay to identify small molecule agonists of the progesterone receptor (PR) signaling pathway (AID 1346784; calls by dose curve; further: nearly all actives have a fitted effect of over 30% in size)
Chain of Progesterone receptor (Homo sapiens) (P06401 whole entry, looked up): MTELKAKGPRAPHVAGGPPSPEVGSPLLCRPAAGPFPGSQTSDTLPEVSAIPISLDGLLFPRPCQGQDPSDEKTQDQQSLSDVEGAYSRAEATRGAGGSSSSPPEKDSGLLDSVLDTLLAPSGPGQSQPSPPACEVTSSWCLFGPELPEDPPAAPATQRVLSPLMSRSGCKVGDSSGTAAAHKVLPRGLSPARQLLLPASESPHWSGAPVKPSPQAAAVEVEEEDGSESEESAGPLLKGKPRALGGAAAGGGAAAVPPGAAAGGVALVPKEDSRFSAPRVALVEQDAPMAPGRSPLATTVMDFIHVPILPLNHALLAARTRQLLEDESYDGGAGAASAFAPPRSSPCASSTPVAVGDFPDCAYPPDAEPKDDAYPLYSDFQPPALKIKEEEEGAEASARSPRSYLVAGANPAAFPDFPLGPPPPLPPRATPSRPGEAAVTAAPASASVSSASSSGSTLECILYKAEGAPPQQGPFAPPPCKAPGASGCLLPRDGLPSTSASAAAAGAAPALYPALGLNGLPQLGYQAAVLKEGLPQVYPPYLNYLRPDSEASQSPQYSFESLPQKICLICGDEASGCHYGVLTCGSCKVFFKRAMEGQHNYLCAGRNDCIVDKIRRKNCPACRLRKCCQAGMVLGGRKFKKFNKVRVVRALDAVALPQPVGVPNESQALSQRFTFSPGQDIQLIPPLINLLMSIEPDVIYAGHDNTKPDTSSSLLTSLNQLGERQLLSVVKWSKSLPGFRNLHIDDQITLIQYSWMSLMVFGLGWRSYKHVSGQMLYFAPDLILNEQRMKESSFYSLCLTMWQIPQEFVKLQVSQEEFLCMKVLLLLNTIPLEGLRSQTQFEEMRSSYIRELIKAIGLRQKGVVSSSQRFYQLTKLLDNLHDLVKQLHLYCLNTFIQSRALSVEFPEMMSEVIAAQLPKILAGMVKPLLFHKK
Summary of the method: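 Compounds were tested for PR agonism in HEK 293T cells bearing a beta-lactamase gene under UAS control. Treatment lasted 16 hr at 37C; signal came from fluorescence of a FRET substrate.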

[14] = molecular target: Progesterone receptor (Homo sapiens) (UniProt P06401); assay: qHTS assay to identify small molecule antagonists of the progesterone receptor (PR) signaling pathway (AID 1346795; active means well fitted inhibition curve with a large enough effect in the signal ratio in the repeat runs, not every such curve was filed as active; the % refers to the signal ratio; further: potency means the concentration at half of the fitted maximal effect)
Summary of the method: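 In HEK293T cells bearing the PR-UAS-bla reporter, compound effects on promegestone-driven (1 nM) beta-lactamase expression are assessed after 16 hr using a fluorescent FRET substrate incubated 2 hr at room temperature.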

[15] = molecular target: Estrogen receptor beta (Homo sapiens) (UniProt Q92731); assay: qHTS assay to identify small molecule agonists of the estrogen receptor beta (ER-beta) signaling pathway (AID 1259377; active means well fitted activation curve with a large enough effect in the signal ratio in the repeat runs, not every such curve was filed as active; the % refers to the signal ratio)
Chain of Estrogen receptor beta (Homo sapiens) (Q92731 whole entry, looked up): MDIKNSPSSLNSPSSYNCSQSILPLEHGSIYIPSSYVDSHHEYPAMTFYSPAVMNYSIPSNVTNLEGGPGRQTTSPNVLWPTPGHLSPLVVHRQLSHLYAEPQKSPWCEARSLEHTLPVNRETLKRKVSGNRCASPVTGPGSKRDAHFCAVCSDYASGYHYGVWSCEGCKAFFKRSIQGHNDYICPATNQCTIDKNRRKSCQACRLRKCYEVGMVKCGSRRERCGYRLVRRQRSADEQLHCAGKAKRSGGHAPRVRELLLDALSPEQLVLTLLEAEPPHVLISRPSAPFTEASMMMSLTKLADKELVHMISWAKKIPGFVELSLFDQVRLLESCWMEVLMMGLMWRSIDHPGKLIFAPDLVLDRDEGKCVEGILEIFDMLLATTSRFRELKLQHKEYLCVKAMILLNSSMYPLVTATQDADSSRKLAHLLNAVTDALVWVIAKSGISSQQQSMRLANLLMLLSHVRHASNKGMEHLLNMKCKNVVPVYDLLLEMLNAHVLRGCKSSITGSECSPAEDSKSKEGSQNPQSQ
Summary of the method: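 Read-out: beta-lactamase FRET fluorescence. Cell line: ER-beta-UAS-bla HEK293T in 2% charcoal-stripped FBS. Exposure: 16 hr at 37C. Substrate step: 2 h at room temperature.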

[16] = molecular target: Estrogen receptor beta (Homo sapiens) (UniProt Q92731); assay: qHTS assay to identify small molecule antagonists of the estrogen receptor beta (ER-beta) signaling pathway (AID 1259378; active means well fitted inhibition curve with a large enough effect in the signal ratio in the repeat runs, not every such curve was filed as active; the % refers to the signal ratio)
Summary of the method: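 ER-beta-UAS-bla HEK293T (GripTite) cells in 2% charcoal-stripped FBS medium were preincubated 6 hr at 37C, dosed with compound, then stimulated with 1 nM E2 (final) for 16 hr; beta-lactamase reporter read by B/G FRET fluorescence after 2 hr substrate loading.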

[17] = qHTS assay to identify small molecule agonists of the androgen receptor (AR) signaling pathway in the presence of an antagonist - cell viability counter screen (AID 1259379);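 further: MDA-kb2 human breast cancer cells carrying an MMTV luciferase reporter; series mostly up to about 92 µM; nearly all actives have a fitted effect of over 25% in size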
Summary of the method: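 Cells: MDA-kb2 (MMTV-luc, AR and GR elements), 3,000/well, 5 hr settle. Added: nilutamide 3.0uM final, then compounds (15 conc.). Incubation: 16 hr, 37C, no CO2. Read-out: CellTiter-Fluor, 1 hr, fluorescence.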

[18] = molecular target: Androgen receptor (Homo sapiens) (UniProt P10275); assay: qHTS assay to identify small molecule agonists of the androgen receptor (AR) signaling pathway in the presence of an antagonist (AID 1259381; calls by dose curve; further: nearly all actives have a fitted effect of over 15% in size)
Chain of Androgen receptor (Homo sapiens) (P10275 whole entry, looked up): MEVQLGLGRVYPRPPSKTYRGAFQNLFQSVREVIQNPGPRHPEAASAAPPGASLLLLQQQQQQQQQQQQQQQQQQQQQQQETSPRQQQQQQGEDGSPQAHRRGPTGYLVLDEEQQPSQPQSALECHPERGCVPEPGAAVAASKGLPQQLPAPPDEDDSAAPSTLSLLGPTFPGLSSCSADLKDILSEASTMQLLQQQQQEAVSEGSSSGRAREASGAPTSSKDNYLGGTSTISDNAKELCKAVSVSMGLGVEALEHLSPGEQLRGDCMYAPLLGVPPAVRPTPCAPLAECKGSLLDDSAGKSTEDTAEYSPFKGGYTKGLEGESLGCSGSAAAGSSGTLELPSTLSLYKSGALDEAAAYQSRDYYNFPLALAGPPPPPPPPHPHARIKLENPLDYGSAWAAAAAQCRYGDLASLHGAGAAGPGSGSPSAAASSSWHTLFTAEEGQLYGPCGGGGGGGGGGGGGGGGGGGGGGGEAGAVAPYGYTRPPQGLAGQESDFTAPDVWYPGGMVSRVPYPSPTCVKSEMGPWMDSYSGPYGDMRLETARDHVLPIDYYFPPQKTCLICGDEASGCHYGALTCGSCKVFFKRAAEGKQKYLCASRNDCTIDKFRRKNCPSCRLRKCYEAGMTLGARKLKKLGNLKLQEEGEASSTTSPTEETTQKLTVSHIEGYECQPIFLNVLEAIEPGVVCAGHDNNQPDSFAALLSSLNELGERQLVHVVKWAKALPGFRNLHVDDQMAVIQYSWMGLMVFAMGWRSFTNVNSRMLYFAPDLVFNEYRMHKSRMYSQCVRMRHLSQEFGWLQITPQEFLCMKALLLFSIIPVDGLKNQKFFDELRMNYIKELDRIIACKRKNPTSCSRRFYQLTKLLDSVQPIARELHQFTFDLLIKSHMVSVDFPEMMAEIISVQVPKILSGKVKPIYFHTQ
Summary of the method: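 MDA-kb2 cells, 3,000/well, rested 5hr at 37C/0% CO2 → nilutamide 3.0uM final or buffer → compounds, 15 conc. → 16hr at 37C → ONE-Glo, 30min RT → luminescence.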

[19] = qHTS assay to identify small molecule agonists of the estrogen receptor alpha (ER-alpha) signaling pathway in the presence of an antagonist - cell viability counter screen (AID 1259386);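 further: series mostly up to about 92 µM; cells exposed to compounds for 22 h at 37 °C before the viability read; nearly all actives have a fitted effect of over 30% in size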
Summary of the method: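 VM7Luc4E2, stripped-serum pre-culture 5 d; 24hr plating; +ICI-182,780 10.0nM final; cpds 15 conc, 22hr, 37C/5% CO2; CellTiter-Fluor added at 21hr, fluorescence 1hr later.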
On the % scale 0 is the no-effect control and ±100 the full control effect.

OCCC(O)CO (configuration not stated)
inactive: Potency [1] | Potency [2] | Potency [3] | Potency [4] | Potency [5] | Potency [6] | Potency [7] | Potency [8] | Potency [9] | Potency [10] | outcome [11] | Potency [12] | outcome [13] | Potency [14]

CCCC(=O)OCC(COC(=O)CCC)OC(=O)CCC
inactive: Potency [1] | Potency [2] | Potency [3] | Potency [4] | Potency [5] | Potency [6] | Potency [15] | Potency [16] | Potency [17] | Potency [8] | Potency [18] | Potency [9] | Potency [10] | outcome [11] | Potency [12] | Potency [19] | Potency [14]

CCCCCCCOC(=O)c1ccc(O)cc1
active: Potency [8] 30.7 µM and 24.3 µM | Potency [10] 48.6 µM | Potency [14] 24.4 µM and 38.6 µM
inactive: Potency [1] | Potency [2] | Potency [3] | Potency [4] | Potency [5] | Potency [6] | Potency [15] | Potency [17] | Potency [19]

CCOC(/C=C(\C)CCC=C(C)C)OCC
inactive: Potency [1] | Potency [2] | Potency [3] | Potency [4] | Potency [5] | Potency [6] | Potency [16] | Potency [17] | Potency [8] | Potency [10] | outcome [11] | Potency [12] | Potency [19] | outcome [13] | Potency [14]

COc1cccc(O)c1
inactive: Potency [1] | Potency [2] | Potency [3] | Potency [4] | Potency [5] | Potency [6] | Potency [7] | Potency [17] | Potency [8] | Potency [9] | Potency [10] | Potency [19] | outcome [13] | Potency [14]

CCC(=O)CC(C)CC (configuration not stated)
inactive: activity change, negative = inhibition [1] 2.34% [at 0.349 µM] | activity change, negative = inhibition [2] 2.62% [at 0.349 µM] | activity change, negative = cytotoxicity [3] 3.99% [at 0.349 µM] | viability change, negative = cytotoxic [4] 4% [at 0.349 µM] | viability change, negative = cytotoxic [5] 2.54% [at 0.349 µM] | activity change [6] -0.87% [at 0.349 µM, stronger effect = higher value] | activity change, negative = inhibition [7] 19.5% [at 0.349 µM] | activity change, negative = cytotoxicity [17] 0.759% [at 0.35 µM] | activity change, negative = cytotoxicity [8] 3.56% [at 0.349 µM] | activity change, negative = cytotoxicity [9] 9.77% [at 0.349 µM] | activation [10] -1.38% [at 0.349 µM] | cAMP activity change [11] -1.63% [at 0.349 µM] | activity change, negative = inhibition [12] 1.62% [at 0.349 µM] | activity change, negative = cytotoxicity [19] 1.18% [at 0.349 µM] | activity change, negative = inhibition [14] 2.97% [at 0.348 µM]

CS(C)(=O)=O
inactive: Potency [1] | Potency [2] | Potency [3] | Potency [4] | Potency [5] | Potency [6] | Potency [15] | Potency [16] | Potency [17] | Potency [8] | Potency [9] | Potency [10] | outcome [11] | Potency [12] | Potency [19] | outcome [13]

CCCCCCCCCCCCCCCCCO
inactive: activity change, negative = inhibition [1] 0.173% [at 19 µM] | activity change, negative = inhibition [2] -0.454% [at 19 µM] | activity change, negative = cytotoxicity [3] 1.77% [at 19 µM] | viability change, negative = cytotoxic [4] -3.91% [at 19 µM] | viability change, negative = cytotoxic [5] 5.3% [at 19 µM] | activity change [6] -2.43% [at 18.9 µM, stronger effect = higher value] | activity change, negative = inhibition [7] -1.47% [at 19 µM] | activity change, negative = cytotoxicity [17] 1.97% [at 19 µM] | activation [18] -1.33% [at 19 µM] | activity change, negative = cytotoxicity [9] 3.37% [at 19 µM] | activation [10] -1.67% [at 19 µM] | activity change, negative = cytotoxicity [19] 2.39% [at 19 µM] | activation [13] -3.68% [at 19 µM] | activity change, negative = inhibition [14] 1.26% [at 18.9 µM]
